Measured values published in PubChem BioAssay (Tox21).
Results filed as inconclusive are left out. Activity calls are given as the source filed them. Calls come from the whole dose curve; as a rule, active = well fitted inhibition curve with a large enough effect in the repeat runs; inconclusive = weak or mixed curves; inactive = no such curve, though single readings can be large or run the other way.

Target: Cytochrome P450 3A4 (Homo sapiens) (UniProt P08684)
Test: Cytochrome P450 Family 3 Subfamily A Member 4 (CYP3A4) small molecule antagonists: luciferase reporter qHTS assay (AID 1671201); note: nearly all actives have a fitted effect of over 50% in size
Conditions: P450-Glo CYP3A4 enzyme, luciferin luminescence, 1 h; series mostly up to 115 µM; activity change, negative = inhibition: at the top concentration
Outline: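 qHTS, 1536-well. CYP3A4 + proluciferin substrate, cpd 10 min RT → NADPH regen 1 h RT → detection reagent 20 min → luminescence (RLU). Ketoconazole positive control.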
% is set by controls: 0 for no effect and ±100 for the full control effect; potency is the fitted concentration of half-maximal effect.

Cytochrome P450 3A4 (Homo sapiens), sequence (P08684 whole entry, looked up): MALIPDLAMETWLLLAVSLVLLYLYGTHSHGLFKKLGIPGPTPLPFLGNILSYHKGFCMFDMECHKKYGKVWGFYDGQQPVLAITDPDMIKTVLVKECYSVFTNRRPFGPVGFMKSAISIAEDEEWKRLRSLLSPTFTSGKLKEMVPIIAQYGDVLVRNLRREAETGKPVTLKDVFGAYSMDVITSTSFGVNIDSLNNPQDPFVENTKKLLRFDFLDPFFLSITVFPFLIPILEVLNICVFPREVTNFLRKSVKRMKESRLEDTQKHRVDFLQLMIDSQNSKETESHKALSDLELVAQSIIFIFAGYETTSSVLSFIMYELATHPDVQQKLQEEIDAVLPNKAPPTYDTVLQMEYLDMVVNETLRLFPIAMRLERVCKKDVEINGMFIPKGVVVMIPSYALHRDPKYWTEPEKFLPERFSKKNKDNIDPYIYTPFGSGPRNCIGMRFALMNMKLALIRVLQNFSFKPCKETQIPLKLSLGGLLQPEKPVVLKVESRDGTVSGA

Row | SMILES | activity change, negative = inhibition | Potency
1 | C=CC(=O)O[C@H]1C[C@@H]2CC[C@@]1(C)C2(C)C | 2.55% (inactive) | –
2 | Cn1ccnc1 | -5.79% (inactive) | –
3 | O=C(Nc1ccc([N+](=O)[O-])cc1)Nc1ccc([N+](=O)[O-])cc1 (tested in a mixture with another compound) | 28.9% [at 52.9 µM] (inactive) | –
4 | NC(=O)C1CO1 (centres undefined) | -2.21% (inactive) | –
5 | COc1ccc(OC)c(N=Nc2c(O)ccc3ccccc23)c1 | – | 2.83 µM (active)
6 | Cc1ccc2nc(-c3ccc(N)cc3)sc2c1S(=O)(=O)O | -24.3% [at 52.9 µM] (inactive) | –
7 | C=COCCCC | 1.57% (inactive) | –
8 | CCSCC | 25.7% (inactive) | –
9 | O=C(O)C[C@H](O)C[C@H](O)/C=C/c1c(C2CC2)nc2ccccc2c1-c1ccc(F)cc1 | -3.86% [at 23.6 µM] (inactive) | –
10 | SC1CCCCC1 | 1.49% (inactive) | –
11 | [Cl][Sc]([Cl])[Cl] | 4.5% (inactive) | –
12 | Nc1ccc(Oc2cccc(Oc3ccc(N)cc3)c2)cc1 | – | 6.33 µM (active)
13 | COCCC(=O)OC | 3.11% (inactive) | –
14 | [Cl][Eu]([Cl])[Cl] | 4% (inactive) | –
15 | CCCC(C)C=O (centres undefined) | 4.94% (inactive) | –
16 | Cc1cc(C)c(O)c(C(C)(C)C)c1 | -24.3% (inactive) | –
17 | O=C(CCN1CCC(c2ccccc2)C1)c1ccc2c(c1)OCCO2 (centres undefined) | 98.1% [at 52.9 µM] (inactive) | –
18 | Oc1ccc2c(c1)CCC2 | 1.14% (inactive) | –
19 | CCCCNc1ccc(NCCCC)c2c1C(=O)c1ccccc1C2=O | 15.3% [at 23.6 µM] (inactive) | –
20 | CCCCCCCC/C=C\CCCCCCCC(=O)N(CCO)CCO | – | 15.8 µM (active)
21 | O=C(c1ccccc1)c1ccc(Cl)cc1 | 208% (inactive) | –
22 | CCC1(C)C(=O)N(Cl)C(=O)N1Cl (centres undefined) | -9.52% (inactive) | –
23 | Cc1ccc2sc3cccc(C)c3c2c1 | 0.751% (inactive) | –
24 | CCOC=C(C(=O)OCC)C(=O)OCC | 1.59% (inactive) | –
